# Laboratory results as given in PubChem BioAssay (NCI).
# This is part of a sample that, as a whole, favours compounds with a hit. Of some 83,000 tested, about 20% had one in any assay.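 In brief: 96-well plates, 48 h treatment, single concentration, percent growth endpoint.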 Active and inactive are the calls of the source. How the source made its calls: active means growth percent below 10; inactive means the rest.
# Tested on: SF-539 CNS
# Experiment: NCI-60 one-dose screen, 48 h (100 = growth as untreated, 0 = no growth, -100 = all killed)
# Settings: 10 µM unless noted
row,Compound,growth
1,COc1cc(NC(=O)CSc2nc3ccc(Cl)cc3c(=O)n2-c2ccc(F)cc2)cc(OC)c1OC,98.4% (inactive)
2,Cc1ccc(C(=O)Nc2ccc(CN3CCN(C)CC3)c(C(F)(F)F)c2)cc1C#Cc1cnc(N)c2ccc(F)cc12,-92.5% (active)
3,FC(F)(F)c1cccc(-c2[nH]ncc2-c2nnnn2-c2ccccc2)c1,63.9% (inactive)
4,COc1cc(CCNc2cnc3cc(N)cc(N)c3n2)cc(OC)c1,123% (inactive)
5,O=C(Nc1ccc(Cl)cn1)C1(c2ccccc2)CCCCC1,96.7% (inactive)
6,Brc1c(-c2ccncc2)nc2n1CCS2,119% (inactive)
7,O=C(Nc1cccc(Cn2c(=O)[nH]c3ccc(Oc4ncccn4)cc3c2=O)c1)c1ccc(Cl)cc1,59.2% (inactive)
8,CC(=O)c1cc(Nc2cc(C)nc(N)n2)cc(C(C)=O)c1,91.2% (inactive)
9,O=C(Nc1cccc(Cn2c(=O)[nH]c3ccc(Oc4ncccn4)cc3c2=O)c1)c1cc(Cl)cc(Cl)c1,11.8% (inactive)
10,CC(C)(C)OC(=O)N1C/C(=C\c2ccccc2)C(=O)/C(=C/c2ccccc2)C1,104% (inactive)
11,Nc1cc(N)c2nc(-c3ccccc3)c(NCCc3ccc(Cl)c(Cl)c3)nc2c1,-96.7% (active)
12,O=C(Nn1cnc2ccccc21)N1CCCC1,91.8% (inactive)
13,O=C(Nc1cccc(Cn2c(=O)[nH]c3ccc(Oc4ncccn4)cc3c2=O)c1)c1cccc(F)c1,80.1% (inactive)
14,O=C1NCCN1/N=C/c1c(Cl)nc2n1CCS2,94.9% (inactive)
15,CC(=O)N1N=C(c2ccc(Cl)cc2)CC1c1cn(-c2ccccc2)nc1-c1ccc([N+](=O)[O-])cc1 (centres undefined),93.6% (inactive)
16,CCCCCC(=C/c1ccccc1)/C=N/N=C(N)N,45.5% (inactive)
17,COc1cc2oc(-c3ccc(NC(=O)c4ccccc4)cc3)cc(=O)c2c(OC)c1OC,81.6% (inactive)
18,N#Cc1c(N)nc(Nc2nc3ccccc3[nH]2)nc1-c1ccc(Cl)cc1,111% (inactive)
19,COc1cc(N)c2nccc(C)c2c1OC,82% (inactive)

row,Compound,growth
1,Cc1ccc(C(=O)NN)cc1,114% (inactive)
2,COc1cc(OC)c2c(=O)cc(-c3ccccc3)oc2c1,108% (inactive)
3,C/C=C(/C)C(=O)OC1C=C(CO)C(=O)C(OC(=O)/C(C)=C\C)C1C(C)C (centres undefined),-92.1% (active)
4,Cc1nn(-c2ccccc2)c(N)c1N=C1NC(=O)/C(=C/c2ccc(Cl)cc2)S1,81% (inactive)
5,COCC(=O)NNc1[nH]c(-c2ccc(OC)cc2)cc1C#N,96.2% (inactive)
6,Cc1ncc(C(=O)Nc2ccc(CN3CCN(C)CC3)c(C(F)(F)F)c2)cc1C#Cc1cnc(NC2CC2)c2ncccc12,-98.3% (active)
7,CCCOC(=O)c1c(C)n(C)c2scc[n+]12,81.1% (inactive)
8,Cc1ccc2c(O)c(O)cc(NC(C)CCCN)c2n1 (centres undefined),14.6% (inactive)
9,CC(=O)N(N=O)c1ccc([N+](=O)[O-])cc1Cl,72.7% (inactive)
10,Cc1ccc2c(c1)C(=O)CCS2,87.3% (inactive)
11,O=C(O)/C(Br)=C/c1c[nH]c2ccc(Br)cc12,112% (inactive)
12,COc1ccc(-n2nnnc2-c2cn[nH]c2C(F)(F)F)cc1,89.6% (inactive)
13,COc1ccc(C2C3(C#N)C(N)=NC(=C(C#N)C#N)C23C#N)cc1OC (centres undefined),94.2% (inactive)
14,CCOC(=O)c1cc(-c2ccc(OC)cc2)[nH]c1NNC(=O)CCOC,106% (inactive)
15,O=C(NCCCl)Nc1nccnc1OCc1ccc(F)cc1,109% (inactive)
16,CC1=C(C)C(=O)C(C(C)C2=C(C)C(=O)C(C)=C(C)C2=O)=C(C)C1=O,81.2% (inactive)
17,COc1cc(NC(C)CCCN)c2nccc(C)c2c1OC (centres undefined),41.3% (inactive)
18,COc1cc2c(c(OC)c1OC)C(=O)CC(c1cccc(C(=O)Nc3cccc(Br)c3)c1)O2 (centres undefined),86.8% (inactive)

# Tested on: UACC-257 melanoma
# Experiment: as above
# Settings: 10 µM unless noted
row,Compound,growth
1,COc1cc(NC(=O)CSc2nc3ccc(Cl)cc3c(=O)n2-c2ccc(F)cc2)cc(OC)c1OC,97.4% (inactive)
2,Cc1ccc(C(=O)Nc2ccc(CN3CCN(C)CC3)c(C(F)(F)F)c2)cc1C#Cc1cnc(N)c2ccc(F)cc12,-60.9% (active)
3,FC(F)(F)c1cccc(-c2[nH]ncc2-c2nnnn2-c2ccccc2)c1,48.4% (inactive)
4,COc1cc(CCNc2cnc3cc(N)cc(N)c3n2)cc(OC)c1,111% (inactive)
5,CCOC(=O)CNS(=O)(=O)CC(=O)c1ccccc1,132% (inactive)
6,O=C(Nc1ccc(Cl)cn1)C1(c2ccccc2)CCCCC1,109% (inactive)
7,Brc1c(-c2ccncc2)nc2n1CCS2,91.1% (inactive)
8,O=C(Nc1cccc(Cn2c(=O)[nH]c3ccc(Oc4ncccn4)cc3c2=O)c1)c1ccc(Cl)cc1,25.9% (inactive)
9,CC(=O)c1cc(Nc2cc(C)nc(N)n2)cc(C(C)=O)c1,103% (inactive)
10,O=C(Nc1cccc(Cn2c(=O)[nH]c3ccc(Oc4ncccn4)cc3c2=O)c1)c1cc(Cl)cc(Cl)c1,68.4% (inactive)
11,CC(C)(C)OC(=O)N1C/C(=C\c2ccccc2)C(=O)/C(=C/c2ccccc2)C1,91.4% (inactive)
12,Nc1cc(N)c2nc(-c3ccccc3)c(NCCc3ccc(Cl)c(Cl)c3)nc2c1,5.16% (active)
13,O=C(Nn1cnc2ccccc21)N1CCCC1,101% (inactive)
14,O=C(Nc1cccc(Cn2c(=O)[nH]c3ccc(Oc4ncccn4)cc3c2=O)c1)c1cccc(F)c1,67.3% (inactive)
15,O=C1NCCN1/N=C/c1c(Cl)nc2n1CCS2,105% (inactive)
16,CC(=O)N1N=C(c2ccc(Cl)cc2)CC1c1cn(-c2ccccc2)nc1-c1ccc([N+](=O)[O-])cc1 (centres undefined),106% (inactive)
17,Cc1c([C@H](C(Cl)Cl)[C@H](O)[C@H]2C[C@H](C)C(=O)O2)ccc2c1C(=O)[C@H]1[C@H]2C[C@@H](Br)[C@@]23O[C@@H](CO[C@H]2O)CC13C (some centres undefined),61.9% (inactive)
18,COc1cc2oc(-c3ccc(NC(=O)c4ccccc4)cc3)cc(=O)c2c(OC)c1OC,97.3% (inactive)
19,N#Cc1c(N)nc(Nc2nc3ccccc3[nH]2)nc1-c1ccc(Cl)cc1,109% (inactive)

row,Compound,growth
1,COc1cc(N)c2nccc(C)c2c1OC,92.5% (inactive)
2,COc1cc(OC)c2c(=O)cc(-c3ccccc3)oc2c1,97.8% (inactive)
3,C/C=C(/C)C(=O)OC1C=C(CO)C(=O)C(OC(=O)/C(C)=C\C)C1C(C)C (centres undefined),-48.8% (active)
4,Cc1nn(-c2ccccc2)c(N)c1N=C1NC(=O)/C(=C/c2ccc(Cl)cc2)S1,105% (inactive)
5,COCC(=O)NNc1[nH]c(-c2ccc(OC)cc2)cc1C#N,109% (inactive)
6,Cc1ncc(C(=O)Nc2ccc(CN3CCN(C)CC3)c(C(F)(F)F)c2)cc1C#Cc1cnc(NC2CC2)c2ncccc12,-65% (active)
7,CCCOC(=O)c1c(C)n(C)c2scc[n+]12,78.8% (inactive)
8,Cc1ccc2c(O)c(O)cc(NC(C)CCCN)c2n1 (centres undefined),98.4% (inactive)
9,CC(=O)N(N=O)c1ccc([N+](=O)[O-])cc1Cl,45.4% (inactive)
10,Cc1ccc2c(c1)C(=O)CCS2,102% (inactive)
11,O=C(O)/C(Br)=C/c1c[nH]c2ccc(Br)cc12,117% (inactive)
12,COc1ccc(-n2nnnc2-c2cn[nH]c2C(F)(F)F)cc1,93.7% (inactive)
13,COc1ccc(C2C3(C#N)C(N)=NC(=C(C#N)C#N)C23C#N)cc1OC (centres undefined),102% (inactive)
14,CCOC(=O)c1cc(-c2ccc(OC)cc2)[nH]c1NNC(=O)CCOC,105% (inactive)
15,O=C(NCCCl)Nc1nccnc1OCc1ccc(F)cc1,109% (inactive)
16,CC1=C(C)C(=O)C(C(C)C2=C(C)C(=O)C(C)=C(C)C2=O)=C(C)C1=O,92.7% (inactive)
17,COc1cc(NC(C)CCCN)c2nccc(C)c2c1OC (centres undefined),112% (inactive)
18,COc1cc2c(c(OC)c1OC)C(=O)CC(c1cccc(C(=O)Nc3cccc(Br)c3)c1)O2 (centres undefined),76.8% (inactive)
